According to PubChem BioAssay (NCATS):
Records with an inconclusive call do not appear. Calls of active or inactive are those of the source. Calls follow the shape of the dose curve; as a rule, active = well fitted activation curve with a large enough effect; inconclusive = small, poorly fitted or top-dose-only effect; inactive = no such curve, though single readings can be large or run the other way. Residues, ends and D or L forms follow the SMILES beside them.

molecular target: Cellular tumor antigen p53 (Homo sapiens) (UniProt P04637); assay: Primary qHTS for small molecule compounds that upregulate eGFP-tagged delta133p53alpha (in N-terminal) cells. (AID 2060322); settings: NCI-H358 eGFP-delta133p53alpha fluorescence, 24 h; activation: stronger effect = higher value; also: nearly all actives have a fitted effect of over 75% in size;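 as to activation: cells pre-induced with doxycycline then dosed without doxycycline; series mostly up to about 56 µM; 0% = DMSO vehicle and 100% = reference activator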
Sequence (P04637 whole entry, looked up): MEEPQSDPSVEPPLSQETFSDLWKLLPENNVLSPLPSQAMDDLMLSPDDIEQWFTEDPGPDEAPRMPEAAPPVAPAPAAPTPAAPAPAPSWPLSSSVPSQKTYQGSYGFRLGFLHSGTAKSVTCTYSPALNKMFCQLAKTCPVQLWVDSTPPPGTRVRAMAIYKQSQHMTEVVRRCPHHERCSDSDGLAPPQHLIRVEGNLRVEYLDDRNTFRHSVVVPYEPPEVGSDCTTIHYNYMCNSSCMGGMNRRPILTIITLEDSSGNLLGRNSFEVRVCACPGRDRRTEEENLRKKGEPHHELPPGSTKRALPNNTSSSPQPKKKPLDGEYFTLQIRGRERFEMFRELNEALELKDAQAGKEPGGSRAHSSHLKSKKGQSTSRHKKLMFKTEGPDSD
Method in brief: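 NCI-H358 cells pre-induced 24 h with 10 ng/ml doxycycline for eGFP-delta133p53alpha, plated dox-free and exposed 24 h at 37C to titrated compounds. Fixed, Hoechst-stained; gated GFP peak intensity by laser scanning cytometry, normalized to DMSO (0%) and 57.5 uM 5-azacytidine (100%).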
Potency is read from the fitted curve at half-maximal effect.

| SMILES | activation | Potency |
| --- | --- | --- |
| COc1ccc2c3c1OC1C[C@@H](O)C=C[C@@]31CCN(C)C2 (some centres undefined) | 8.8% (inactive) |  |
| CCN(CC)CCOC(=O)C1(c2ccccc2)CCCC1 | 3.35% (inactive) |  |
| C[C@@]12C(=O)OC(=O)[C@@]1(C)C1CCC2O1 |  | 9.68 µM (active) |
| CC(C)C(=O)Nc1cccc(C2CN3CCSC3=N2)c1 (centres undefined) | 6.69% (inactive) |  |
| CC(=O)N[C@@H](CO)C(=O)N[C@@H](CC(=O)O)C(=O)N[C@@H](CCCCN)C(=O)N1CCC[C@H]1C(=O)O (Ac-SDKP-OH) | -24.3% (inactive) |  |
| COc1ccc2cc(C=O)ccc2c1 | -1.69% (inactive) |  |
| O=C(O)COc1nn(Cc2ccccc2)c2ccccc12 | 28.8% (inactive) |  |
| C=CC[C@@H]1C=C(C)C[C@H](C)C[C@H](OC)[C@H]2O[C@@](O)(C(=O)C(=O)N3CCCC[C@H]3C(=O)O[C@H](C(C)=C[C@@H]3CC[C@H](O)[C@H](OC)C3)[C@@H](C)[C@@H](O)CC1=O)[C@@H](C)C[C@@H]2OC | 23.1% (inactive) |  |
| Cc1cc(CCCOc2c(C)cc(-c3noc(C(F)(F)F)n3)cc2C)on1 | 19.8% (inactive) |  |
| CC(C)=CCNc1ncnc2c1ncn2[C@@H]1O[C@H](CO)[C@@H](O)[C@H]1O | -20.9% (inactive) |  |
| CCCCCCCCCCCCCC(=O)OC(C)C | 14.1% (inactive) |  |
| C=CCCCCCCCCC(=O)O | -20.9% (inactive) |  |
| CC(C)(C)c1[nH]cnc1C=c1[nH]c(=O)c(=Cc2ccccc2)[nH]c1=O | -1.26% (inactive) |  |
| COc1cc(NS(=O)(=O)c2ccc(N)cc2)ncn1 | -5.86% (inactive) |  |
